In the supplement of paper PMC7184167:
Where a name gives a salt, the structure may show the parent alone.

Each molecule was assayed on replication-induced senescent mouse newborn dermal fibroblasts (NBF) (assay: relative cell viability of senescent cells (fraction); higher = less killing of senescent cells). Settings: 1 µM; 3 days.
Method: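 Replication-induced senescent newborn mouse skin fibroblasts (NBFs) in 24-well plates were treated with a Selleck FDA-approved drug library at 1 µM for 3 days.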

Row | SMILES | relative cell viability
1 | CC(C)(C)c1cc(NC(=O)Nc2ccc(-c3cn4c(n3)sc3cc(OCCN5CCOCC5)ccc34)cc2)no1 [Quizartinib (AC220)] | 0.955
2 | C[C@]12C=CC(=O)C=C1CC[C@@H]1[C@@H]2[C@@H](O)C[C@@]2(C)[C@H]1CC[C@]2(O)C(=O)CO [Prednisolone] | 1.01
3 | C[C@H](CCC(=O)O)[C@H]1CC[C@H]2[C@@H]3[C@H](O)C[C@@H]4C[C@H](O)CC[C@]4(C)[C@H]3CC[C@]12C [Chenodeoxycholic Acid] | 1.06
4 | C[C@@H](Oc1cc(-c2cnn(C3CCNCC3)c2)cnc1N)c1c(Cl)ccc(F)c1Cl | 0.71
5 | CCCCC[C@H](O)/C=C/[C@H]1[C@H](O)CC(=O)[C@@H]1CCCCCCC(=O)O [Alprostadil] | 0.875
6 | COC(=O)N[C@H](C(=O)N[C@@H](Cc1ccccc1)[C@@H](O)CN(Cc1ccc(-c2ccccn2)cc1)NC(=O)[C@@H](NC(=O)OC)C(C)(C)C)C(C)(C)C [Atazanavir Sulfate] | 0.988
7 | Nc1ccccc1NC(=O)c1ccc(CNC(=O)OCc2cccnc2)cc1 [Entinostat (MS-275)] | 0.536
8 | Cc1cnc(C(=O)O)c[n+]1[O-] [Acipimox] | 0.938
9 | Cn1c(=O)c2c(ncn2CC(O)CO)n(C)c1=O (configuration not stated) [Dyphylline] | 0.335
10 | CC(C)NCC(O)COc1ccc(CCOCC2CC2)cc1 (configuration not stated) [Betaxolol HCl] | 1.1
11 | COC(=O)C1=C(C)NC(C)=C(C(=O)OC(C)C)C1c1cccc2nonc12 (configuration not stated) [Isradipine] | 0.977
12 | CC(C)OC(=O)C(C)(C)Oc1ccc(C(=O)c2ccc(Cl)cc2)cc1 [Fenofibrate] | 1.06
